Holding throughout (assay): NCI-60 one-dose screen, 48 h (100 = growth as untreated, 0 = no growth, -100 = all killed)
The test system of one test is 786-0 renal. The following applies: 10 µM.
In another test the test system is K-562 leukemia. The following applies: 10 µM.
In the next test the test system is MALME-3M melanoma. The following applies: 10 µM.
The subject of a further test is RXF 393 renal. The following applies: 10 µM.
A further test concerns EKVX NSCLC. The following applies: 10 µM.
In a further test the test system is SN12C renal. The following applies: 10 µM.
The next test has as its system UO-31 renal. The following applies: 10 µM.
The subject of a further test is TK-10 renal. The following applies: 10 µM.
For a further test, the system named is ACHN renal. The following applies: 10 µM.
The test system of the next test is CAKI-1 renal. The following applies: 10 µM.
The next test deals with CCRF-CEM leukemia. The following applies: 10 µM.
The next test deals with OVCAR-8 ovarian. The following applies: 10 µM.
In another test the test system is OVCAR-5 ovarian. The following applies: 10 µM.
For a further test, the system named is OVCAR-4 ovarian. The following applies: 10 µM.
The subject of a further test is SK-OV-3 ovarian. The following applies: 10 µM.
The test system of the next test is OVCAR-3 ovarian. The following applies: 10 µM.
A further test has as its system NCI/ADR-RES ovarian. The following applies: 10 µM.
The test system of another test is BT-549 breast. The following applies: 10 µM.
The subject of another test is MCF7 breast. The following applies: 10 µM.
The test system of the next test is MDA-MB-468 breast. The following applies: 10 µM unless noted.

Structures are written as SMILES. This is part of a sample that, as a whole, favours compounds with a hit. Of some 83,000 tested, about 20% had one in any assay.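 Values shown are percent growth following 48 h exposure of cells in 96-well plates to a single concentration of compound; below 10 was considered active.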 Unmarked numbers belong to inactive results. The source made the active and inactive calls.

Consider `O=C(NC([Se])=NC1CCCCC1)c1ccccc1`, for which the growth was 39.4% in the test with 786-0 renal; 59.2% in the test on K-562 leukemia; 94.4% with MALME-3M melanoma; 20.5% with RXF 393 renal; 19% with EKVX NSCLC; 39.6% in the test on SN12C renal. Besides, the growth was 6.45% (active) in the test with UO-31 renal; 28.8% in the test with TK-10 renal; 34.5% in the test with ACHN renal; 32.4% in the test with CAKI-1 renal; 54.5% in the test with CCRF-CEM leukemia; 40.9% with OVCAR-8 ovarian. Also, the growth in the test on OVCAR-5 ovarian is 62.2%; with OVCAR-4 ovarian, 75.7%; with SK-OV-3 ovarian, 5.33% (active); in the test on OVCAR-3 ovarian, 48.4%; with NCI/ADR-RES ovarian, 23.3%; in the test with BT-549 breast, 75.8%. Also, the growth in the test on MCF7 breast was 29.8%; in the test with MDA-MB-468 breast, 55%.

As to `CC[C@]12C=CCN3CC[C@@]4(c5ccc(OC)cc5N(C)[C@H]4[C@@](O)(C(=O)OC)[C@@H]1OC(=O)CCCC[P+](C1CCCCC1)(C1CCCCC1)C1CCCCC1)[C@@H]32`, the growth in the test with 786-0 renal was -36% (active); in the test on K-562 leukemia it was 7.48% (active); with MALME-3M melanoma it was -95.9% (active); in the test with RXF 393 renal, -73.8% (active); with EKVX NSCLC, 13.2%; with SN12C renal, -57.9% (active). In addition, the growth was 78.9% in the test with UO-31 renal; -64.1% (active) with TK-10 renal; 18.7% in the test with ACHN renal; -24.1% (active) with CAKI-1 renal; -60.2% (active) in the test on CCRF-CEM leukemia; -6.33% (active) in the test on OVCAR-8 ovarian. The growth is 5.84% (active) with OVCAR-5 ovarian; 12.4% in the test with OVCAR-4 ovarian; -22.3% (active) in the test with SK-OV-3 ovarian; -60.3% (active) with OVCAR-3 ovarian; 96.7% with NCI/ADR-RES ovarian; -97.4% (active) with BT-549 breast. In addition, the growth with MCF7 breast was -64.2% (active); in the test with MDA-MB-468 breast, -79% (active).

Take `O=C(/C=C/c1ccc(Cl)cc1)c1nc2ccccc2n1Cc1ccc(F)cc1`: the growth in the test on 786-0 renal is 5.13% (active); with K-562 leukemia, 5.25% (active); in the test with MALME-3M melanoma, 49.9%; in the test with RXF 393 renal, 19%; with EKVX NSCLC, 20.4%; with SN12C renal, 19.7%. Besides, the growth in the test with UO-31 renal is 31.4%; with TK-10 renal it was 58.1%; in the test on ACHN renal, 23.5%; in the test on CAKI-1 renal, 41.8%; in the test with CCRF-CEM leukemia it was -13.1% (active); with OVCAR-8 ovarian, 17.1%. Moreover, the growth is 19.1% in the test with OVCAR-5 ovarian; 58.8% in the test on OVCAR-4 ovarian; 78.1% in the test with SK-OV-3 ovarian; 22.7% in the test with OVCAR-3 ovarian; 7.75% (active) in the test on NCI/ADR-RES ovarian; 2.95% (active) in the test with BT-549 breast. The growth is 9.25% (active) with MCF7 breast and -5.26% (active) with MDA-MB-468 breast.

For the molecule `C[C@H]1[C@H](OC(=O)CCC(=O)N(CCCc2cn(-c3ccc(C#N)cc3)nn2)CCNc2ccnc3cc(Cl)ccc23)O[C@@H]2OC3(C)CC[C@H]4[C@H](C)CC[C@@H]1[C@@]24OO3`, the growth is 50.7% in the test on 786-0 renal; 6.77% (active) in the test with K-562 leukemia; 13.3% in the test with MALME-3M melanoma; 40.1% in the test on RXF 393 renal; 53% in the test with EKVX NSCLC; 58.9% in the test with SN12C renal. The growth in the test on UO-31 renal was 15%; in the test on TK-10 renal it was 54.2%; in the test on ACHN renal, 44.5%; in the test on CAKI-1 renal it was 40.8%; with CCRF-CEM leukemia it was 15%; with OVCAR-8 ovarian, 22.3%. Also, the growth in the test on OVCAR-5 ovarian is 54.5%; with OVCAR-4 ovarian, 41.9%; in the test with SK-OV-3 ovarian it was 84.4%; in the test on OVCAR-3 ovarian, 45.2%; in the test on NCI/ADR-RES ovarian, 28.4%; in the test on BT-549 breast, 24.2%. Besides, the growth in the test with MCF7 breast is -28% (active); in the test with MDA-MB-468 breast, 46%.

Take `COC(=O)C[C@](O)(CCCC(C)C)C(=O)O[C@H]1C(OC)=C[C@@]23CCCN2CCc2cc4c(cc2[C@@H]13)OCO4`: the growth in the test on 786-0 renal was 2.04% (active); in the test on K-562 leukemia, 3.55% (active); with MALME-3M melanoma, -38.5% (active); with RXF 393 renal, -8.52% (active); in the test on EKVX NSCLC it was 14.2%; with SN12C renal, 6.06% (active). Also, the growth with UO-31 renal was 6.22% (active); in the test with TK-10 renal it was 4.08% (active); in the test on ACHN renal, -8.49% (active); in the test with CAKI-1 renal it was -3.49% (active); in the test on CCRF-CEM leukemia, 0.557% (active); in the test on OVCAR-8 ovarian it was -21.3% (active). Also, the growth with OVCAR-5 ovarian is 5.45% (active); in the test on OVCAR-4 ovarian, -9.31% (active); in the test with SK-OV-3 ovarian, 0.521% (active); in the test with OVCAR-3 ovarian, -31% (active); in the test on NCI/ADR-RES ovarian, 14.1%; in the test with BT-549 breast, -17.8% (active). In addition, the values for the growth with MCF7 breast and in the test on MDA-MB-468 breast were -6.98% (active) and -27.4% (active), respectively.

As to `O=C(/C=C/c1ccc(Cl)cc1Cl)c1nc2ccccc2n1Cc1ccc(F)cc1`, the growth in the test with 786-0 renal is 19.8%; with K-562 leukemia, 14.5%; with MALME-3M melanoma, 69.1%; in the test on RXF 393 renal it was 32.4%; in the test on EKVX NSCLC it was 35.6%; in the test with SN12C renal, 60.4%. For the same molecule, the growth in the test on UO-31 renal was 36.5%; with TK-10 renal, 93.6%; with ACHN renal it was 48.7%; in the test on CAKI-1 renal it was 53.3%; in the test with CCRF-CEM leukemia it was -10.2% (active); in the test on OVCAR-8 ovarian, 56%. For the same molecule, the growth is 67.3% in the test with OVCAR-5 ovarian; 63.2% with OVCAR-4 ovarian; 103% with SK-OV-3 ovarian; 31.7% in the test with OVCAR-3 ovarian; 42.2% in the test on NCI/ADR-RES ovarian; 24.4% in the test with BT-549 breast. The growth with MCF7 breast is 5.98% (active); with MDA-MB-468 breast it was 12.3%.

Consider `CC[C@]12C=CCN3CC[C@@]4(c5ccc(OC)cc5N(C)[C@H]4[C@@](O)(C(=O)OC)[C@@H]1OC(=O)CCC[P+](c1ccc(F)cc1)(c1ccc(F)cc1)c1ccc(F)cc1)[C@@H]32`, for which the growth in the test with 786-0 renal is 80.9%; with K-562 leukemia it was 21.6%; in the test with MALME-3M melanoma it was -32.6% (active); in the test on RXF 393 renal, -10.4% (active); in the test on EKVX NSCLC it was 58.1%; in the test on SN12C renal, 16.6%. Moreover, the growth was 81.5% in the test on UO-31 renal; 63.9% in the test with TK-10 renal; 101% with ACHN renal; 73.1% with CAKI-1 renal; 20% in the test on CCRF-CEM leukemia; 28% in the test on OVCAR-8 ovarian. For the same molecule, the growth is 67% in the test on OVCAR-5 ovarian; 48.6% in the test on OVCAR-4 ovarian; 54.7% in the test on SK-OV-3 ovarian; 21.1% in the test with OVCAR-3 ovarian; 104% in the test on NCI/ADR-RES ovarian; -9.4% (active) in the test on BT-549 breast. Further, the growth is 7.7% (active) with MCF7 breast and -74.6% (active) in the test on MDA-MB-468 breast.
